DENV2 CPE = inhibitors of DENV2 cytopathic effect. DENV2-infected cells, cytopathic effect rescue, plate reader. CPE inhibition, % at 9.99 µM. actives 1.7% (n = 350,000). AID 651640; in the data active = CPE inhibition above about 20%, passing the limit was not always enough; inconclusive = no clear call, values can overlap the other calls; tested in BHK-21 cells;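 note: 0% = median of neutral control wells and 100% = median of positive control wells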
RAD52 anneal inh = blocks human RAD52 DNA annealing; P43351; recombinant RAD52 DNA annealing, FRET fluorescence; inhibition, % at 18.7 µM; actives 0.46% (n = 360,000); AID 651710;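 active = every replicate showing at least 50% inhibition; inconclusive = mean inhibition at least 50% but not in every replicate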
RAD54 inh = inhibitors of human RAD54 branch migration | inhibition, % at 10.4 µM | actives 0.14% (n = 360,000) | RAD54 Holliday junction branch migration, FAM/BHQ fluorescence | Q92698;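 active = mean normalized replicate activity at least 40 and at least half of replicates scoring 40 or more; inconclusive = only one of the two criteria met; inactive = mean below 40 and under half of replicates reaching 40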;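 note: 0% = median of neutral control wells and 100% = median of positive control wells; inhibitors cause a drop in the FAM fluorescence signal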
GSIS activator = primary screen for activators of insulin secretion dependent on glucose, INS-1E cells, GLuc reporter luminescence | INS-1E GLuc reporter insulin secretion, 2-3 h | activation, % at 16.6 µM | actives 0.61% (n = 370,000) | AID 743287;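 active = lowest replicate activation of at least 40%, so every replicate reaches that level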;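 note: 0% = median of neutral control wells and 100% = median of IBMX positive control wells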
dFosB activator = enhances mouse delta FosB homodimer DNA binding; purified delta FosB, TAMRA-CDK5 oligo fluorescence polarization; percent of positive-control signal above neutral wells; activation, % at 25 µM; actives 0.99% (n = 340,000); AID 493131;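 active = mean activation above about 17%, with every replicate also reaching it, limit read from the data, passing the limit was not always enough; inconclusive = only one of the two conditions met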
MLL AF4-AF9 inh = MLL-AF4/AF9 protein interaction inhibition; P42568; AlphaScreen, biotin-AF4 peptide binding to FLAG-AF9; inhibition, % at 10 µM; actives 0.47% (n = 350,000); AID 651704;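 active = every replicate reaching a set inhibition limit, whatever the replicate mean, cut at about 25% in these data; inconclusive = mean inhibition reaches that limit but some replicates miss it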;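 note: 0% = plate neutral control median and 100% = total signal loss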
Target sequence (P42568 whole entry, looked up): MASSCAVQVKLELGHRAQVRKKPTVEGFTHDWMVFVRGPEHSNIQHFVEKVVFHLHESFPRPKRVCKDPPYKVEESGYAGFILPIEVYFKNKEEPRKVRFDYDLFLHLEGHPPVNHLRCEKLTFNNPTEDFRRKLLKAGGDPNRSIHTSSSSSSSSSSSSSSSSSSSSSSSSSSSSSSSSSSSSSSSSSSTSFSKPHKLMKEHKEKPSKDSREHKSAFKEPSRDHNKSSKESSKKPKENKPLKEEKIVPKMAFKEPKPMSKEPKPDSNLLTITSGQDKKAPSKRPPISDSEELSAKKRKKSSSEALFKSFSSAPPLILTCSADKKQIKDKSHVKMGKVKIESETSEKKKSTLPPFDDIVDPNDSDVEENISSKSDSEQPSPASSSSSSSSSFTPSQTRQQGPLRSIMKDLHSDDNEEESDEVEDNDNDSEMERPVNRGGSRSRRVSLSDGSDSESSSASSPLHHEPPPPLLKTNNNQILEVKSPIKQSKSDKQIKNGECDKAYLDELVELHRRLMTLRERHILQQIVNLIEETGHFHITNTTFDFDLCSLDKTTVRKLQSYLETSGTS
Alpha interfer = counter-screen: AlphaScreen signal interference; signal luminescence; shares compounds with MLL AF4-AF9 inh; actives 45% (n = 530); AID 720494; AC50, µM (series often up to 12 µM), without a hit: at the highest dose activity change, negative = inhibition; cut-off not given, nearly all actives have AC50 up to about 14 µM
Active calls of the source: *; ? = inconclusive; . = no result shown; ! = not active in a repeat. Rows were chosen to be rich in hits. Some 3.1% of all compounds tested hit in one or more screens of this group.

SMILES | DENV2 CPE | RAD52 anneal inh | RAD54 inh | GSIS activator | dFosB activator | MLL AF4-AF9 inh | Alpha interfer
COc1ccc(NC2=C(NCCO)C(=O)c3ccccc3C2=O)cc1 | ? | 1 | . | -6 | -2 | 56* | 14µM*
N#C/C(C(N)=O)=c1/ccc2c(c1)N1C3=C(CCCC3)CC3CCCCC31N=2 (stereo not drawn) | . | . | -39 | . | . | 85* | 2.7µM*
COc1ccc(C#Cc2ccc3c(c2)[C@@H]2[C@@H](CCN2C(=O)C2CCCCC2)[C@@H](CO)N3)cc1 | . | . | 1 | 3 | . | . | .
Cn1cc(CN2CCC(C(=O)NC(c3ccc(F)cc3)c3ccc4ccccc4n3)CC2)c2ccccc21 (stereo not drawn) | -9 | 26 | 12 | -25 | . | 25* | -34%
Cc1ccsc1/C=N/N1CCN(Cc2ccccc2)CC1 | 6 | 2 | 3 | 2 | -4 | 27* | -17%
COc1ccccc1C#Cc1ccc2c(c1)[C@H]1[C@H](CCN1C(=O)c1ccncc1)[C@@H](CO)N2 | -7 | 87* | . | -15 | . | 51* | 8µM*
COc1ccc(C(CCNCc2ccc(N(C)C)cc2)c2ccccc2OC)cc1 (stereo not drawn) | 1 | -28 | 2 | -5 | 7 | 51* | 4.7µM*
CC(C)n1ncc2c(C(=O)Nc3ccc(S(N)(=O)=O)cc3)cc(C3CC3)nc21 | -1 | -13 | 2 | 52 | -10 | ? | -14%
C[C@H](CO)N1C[C@H](C)[C@@H](CN(C)Cc2ccc(Cl)c(Cl)c2)Oc2ccc(N(C)C)cc2CC1=O | 9 | 34 | 6 | -31 | . | 40* | -36%
CS(=O)(=O)N1CCCCN2[C@H](C1)[C@H](c1ccc(C#Cc3ccccn3)cc1)[C@@H]2CO | -1 | -50 | 3 | -5 | . | 32* | -16%
Cc1noc(C)c1S(=O)(=O)N(C)C[C@@H]1OCCCC[C@@H](C)Oc2ccc(NC(=O)C3CCCCC3)cc2C(=O)N([C@H](C)CO)C[C@@H]1C | 1 | -5 | -15 | 2 | . | 0 | .
N#Cc1nc(COc2ccccc2Cl)oc1N1CCCCCC1 | -4 | -6 | 4 | 24 | -3 | 9 | .
CC(C)NC(=O)C1(C)CSCC(=O)N1Cc1cccs1 (stereo not drawn) | -1 | -11 | . | 5 | . | -1 | .
N#C/C(N=Nc1ccccc1O)=N\Nc1ccccc1O | -9 | -8 | 3 | 9 | -12 | 34* | 8.5µM*
CCN(CC)c1ccc(N=Cc2ccc([N+](=O)[O-])o2)cc1 | -9 | -9 | . | . | -12 | 46* | -25%
CC(=Nc1ccc(C)cc1C)c1sc2ccccc2c1O | 4 | -122 | . | 5 | -5 | 32* | -23%
COCC(=O)Nc1ccc2c(c1)C(=O)N(C)[C@H]1CC[C@@H](CC(=O)NCCc3ccccc3)O[C@@H]1CO2 | 2 | -6 | 2 | -1 | . | -1 | .
CC(C)NC(=O)N(C)C[C@@H]1Oc2ccc(NC(=O)C3CC3)cc2CC(=O)N([C@@H](C)CO)C[C@H]1C | -2 | 12 | 11 | 12 | . | -4 | .
Cc1cccc(NC2=C(NCCO)C(=O)c3ccccc3C2=O)c1 | 0 | -7 | -5 | 70 | -10 | 49* | -26%
CN1C(=O)c2cc(NC(=O)c3ccc(F)cc3)ccc2OC[C@H]2O[C@@H](CC(=O)NC3CCC3)CC[C@H]21 | 14 | 5 | 3 | -10 | . | -1 | .
COc1ccc(S(=O)(=O)Nc2ccc3c(c2)C(=O)N([C@H](C)CO)C[C@@H](C)[C@H](CN(C)S(=O)(=O)c2ccccc2)O3)cc1 | -2 | -2 | 2 | 6 | . | 0 | .
O=C(C[C@H]1CC[C@H](NC(=O)C2CC2)[C@H](CO)O1)NCC1CC1 | 3 | -2 | -7 | -10 | . | -2 | .
CCCC(=O)N1CC2(CCN(S(=O)(=O)CC)CC2)c2c(n(C)c3cc(OC)ccc23)[C@@H]1CO | 4 | 8 | . | 1 | . | 0 | .
CN(C)c1cccc2c(C=C(C#N)C#N)ccc(N(C)C)c12 | 5 | -12 | 12 | -20 | -4 | 51* | -23%
C[C@H](CO)N1C[C@H](C)[C@@H](CN(C)S(=O)(=O)c2ccccc2)OCCCC[C@H](C)Oc2ccc(NC(=O)c3ccccc3)cc2C1=O | -2 | -25 | -1 | -7 | . | 0 | .
SMILES | DENV2 CPE | RAD52 anneal inh | RAD54 inh | GSIS activator | dFosB activator | MLL AF4-AF9 inh | Alpha interfer
O=C(CCCN1C(=O)/C(=C\c2cccs2)SC1=S)Nc1ccc(O)cc1 | 0 | -11 | . | 2 | 0 | 1 | .
O=C(Nc1cccc(F)c1)N1C[C@@H]2[C@H](c3ccccc31)[C@@H](CO)N2C(=O)C1CCOCC1 | -2 | 10 | 4 | -11 | . | -3 | .
CCN1CCN(Cc2ccc(NC(=O)c3cc(NC(=O)c4nccnc4N)cc(OC)c3)cc2C(F)(F)F)CC1 | -9 | 39 | 11 | 7 | -32 | ? | -22%
N=C1C=CC(=C(c2ccc(N)cc2)c2ccc(N)cc2)C=C1 | -7 | 3 | . | . | -1 | 45* | 11µM*
CS(=O)(=O)N1CCCCN2[C@H](C1)[C@@H](c1ccc(C#Cc3ccccn3)cc1)[C@@H]2CO | -3 | -53 | 10 | 0 | . | -8 | .
Cc1cc(N2CCN(C)CC2)nc2ccc(NC(=S)N3CCN(c4ccc(F)cc4)CC3)cc12 | -5 | -6 | -3 | -29 | -2 | -7 | .
C[C@@H]1CCCCO[C@H](CN(C)Cc2ccc(Cl)c(Cl)c2)[C@@H](C)CN([C@H](C)CO)C(=O)c2cc(N(C)C)ccc2O1 | -1 | -2 | 4 | -35 | . | 50*! | -38%
COc1ccc(Cl)c(OC)c1C(=O)NC(=O)Nc1nc(C)nc(C)n1 | 0 | -4 | -2 | 14 | 2 | -4 | .
CCOC(=O)c1c(NC(=O)Cn2nc(C(=O)O)c3ccccc3c2=O)sc2c1CCC(C)C2 (stereo not drawn) | 11 | -6 | . | . | -8 | 3 | .
COc1ccc(CN(C)C[C@@H]2Oc3ccc(NC(=O)c4ccncc4)cc3C(=O)N([C@@H](C)CO)C[C@H]2C)cc1 | 0 | -5 | 12 | -2 | . | -1 | .
CCOc1ccc(NC(=S)N(CCN2CCOCC2)Cc2ccc3c(c2)CCCN3CC)cc1 | -3 | 7 | 2 | -25 | -18 | 39* | -28%
C[C@@H]1CN([C@@H](C)CO)C(=O)Cc2cc(N(C)C)ccc2O[C@H]1CN(C)Cc1ccc(Cl)c(Cl)c1 | -2 | 31 | 3 | -4 | . | 48* | 12µM*
CCCN1C[C@H](C)[C@@H](OC)CN(C)C(=O)c2cc(NC(=O)c3ccc(F)cc3)ccc2OC[C@@H]1C | -8 | 10 | 4 | -17 | . | 2 | .
CCC(=O)N(C)C[C@@H]1Oc2ncc(-c3ccc(C)cc3)cc2C(=O)N([C@@H](C)CO)C[C@@H]1C | -6 | 14 | 2 | 16 | . | -11 | .
CC(C)OC(=O)N(C)C[C@H]1OCc2cn(nn2)CCCC(=O)N([C@@H](C)CO)C[C@H]1C | 3 | -6 | 4 | 6 | . | 1 | .
C[C@@H]1CCCCO[C@@H](CN(C)Cc2ccc(C(=O)O)cc2)[C@H](C)CN([C@@H](C)CO)C(=O)c2cc(N(C)C)ccc2O1 | 5 | -7 | -1 | 4 | . | -5 | .
Nc1ccccc1NC1CCCCC1 | 2 | 35 | . | -6 | -7 | 33* | 10µM*
CN(C)c1cccc2c1C(=O)c1ccccc1C2=O | 1 | 9 | . | 16 | 1 | 43* | 13µM*
